Each compound was assayed against Vascular endothelial growth factor receptor 2 (Homo sapiens) (UniProt P35968). Conditions: at 10 µM.
Vascular endothelial growth factor receptor 2 (Homo sapiens), sequence (P35968 whole entry): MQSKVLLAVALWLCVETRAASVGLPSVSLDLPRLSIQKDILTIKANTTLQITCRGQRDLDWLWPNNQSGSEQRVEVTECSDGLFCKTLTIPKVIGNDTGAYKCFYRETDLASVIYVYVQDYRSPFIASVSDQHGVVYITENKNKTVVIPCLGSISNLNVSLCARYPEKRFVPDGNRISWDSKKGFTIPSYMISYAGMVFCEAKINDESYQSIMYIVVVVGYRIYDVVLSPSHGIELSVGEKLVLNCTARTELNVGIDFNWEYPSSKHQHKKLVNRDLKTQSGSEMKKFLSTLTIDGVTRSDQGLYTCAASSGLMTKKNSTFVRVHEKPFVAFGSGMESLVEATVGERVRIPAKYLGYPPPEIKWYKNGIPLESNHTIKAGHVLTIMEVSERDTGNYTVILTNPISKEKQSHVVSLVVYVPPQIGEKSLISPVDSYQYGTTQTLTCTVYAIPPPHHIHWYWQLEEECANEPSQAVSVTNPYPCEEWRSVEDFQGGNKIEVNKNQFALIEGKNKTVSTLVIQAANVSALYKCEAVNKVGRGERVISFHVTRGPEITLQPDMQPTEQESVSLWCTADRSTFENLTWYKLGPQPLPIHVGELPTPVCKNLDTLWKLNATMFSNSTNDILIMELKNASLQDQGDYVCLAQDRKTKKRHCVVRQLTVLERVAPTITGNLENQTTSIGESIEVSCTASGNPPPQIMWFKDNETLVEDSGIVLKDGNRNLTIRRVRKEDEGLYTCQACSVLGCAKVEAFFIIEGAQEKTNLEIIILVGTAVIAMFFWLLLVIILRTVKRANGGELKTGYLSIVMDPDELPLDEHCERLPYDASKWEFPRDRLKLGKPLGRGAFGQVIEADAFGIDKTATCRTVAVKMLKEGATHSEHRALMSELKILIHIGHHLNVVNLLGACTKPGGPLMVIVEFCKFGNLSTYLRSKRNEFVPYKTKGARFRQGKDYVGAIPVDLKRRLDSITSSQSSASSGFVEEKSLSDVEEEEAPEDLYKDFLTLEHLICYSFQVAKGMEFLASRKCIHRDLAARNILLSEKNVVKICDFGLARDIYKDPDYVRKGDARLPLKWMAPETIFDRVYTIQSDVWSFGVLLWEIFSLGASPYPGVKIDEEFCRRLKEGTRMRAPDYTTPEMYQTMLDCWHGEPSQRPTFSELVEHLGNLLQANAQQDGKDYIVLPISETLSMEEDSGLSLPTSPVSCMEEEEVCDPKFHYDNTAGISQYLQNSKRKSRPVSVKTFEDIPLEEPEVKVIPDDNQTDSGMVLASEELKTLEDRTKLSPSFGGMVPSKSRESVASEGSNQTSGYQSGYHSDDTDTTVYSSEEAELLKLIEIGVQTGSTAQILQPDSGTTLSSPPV

Point of comparison: `O=C(Nc1cccc(Nc2cc(Nc3cccc(C(F)(F)F)c3)ncn2)c1)C1CC1`, residual activity 75%. Against it:
- CCC(=O)Nc1ccc2ncnc(Nc3cccc(Br)c3)c2c1 — the same, 75%
- O=[N+]([O-])c1ccc(-c2nc(-c3ccc(F)cc3)c(-c3ccncc3)[nH]2)cc1 — higher, 93%
- O=c1c2ccccc2[nH]c(=S)n1CCN1CCC(=C(c2ccc(F)cc2)c2ccc(F)cc2)CC1 — higher, 90%
- COc1cc2ncnc(Nc3ccc(NC(=O)c4ccccc4)cc3)c2cc1OC — lower, 35%
- COc1ccc(OC)c2c(=S)c3ccccc3[nH]c12 — higher, 97%
- O=C(O)c1ccc2c3c1cccc3c(=O)n1c3ccccc3nc21 — lower, 56%
- Cn1cnc2cc3c(Nc4cccc(Br)c4)ncnc3cc21 — lower, 19%
- COc1ccc(S(=O)(=O)N(CCO)c2ccccc2CN(C)C/C=C/c2ccc(Cl)cc2)cc1 — higher, 95%
- CNc1cc2c(Nc3cccc(Br)c3)ncnc2cn1 — lower, 40%
- COc1cc2ncnc(N3CCN(C(=O)Nc4ccc(Oc5ccccc5)cc4)CC3)c2cc1OC — lower, 38%
- O=C(Nc1cccc(Nc2nccc(Nc3cccc(C(F)(F)F)c3)n2)c1)C1CC1 — lower, 25%
- c1ccc(-c2n[nH]cc2-c2ccnc3ccccc23)nc1 — lower, 23%
- O=c1cc(-c2cccc3c2Sc2ccccc2S3)oc(N2CCOCC2)c1 — higher, 89%
- O=Nc1c(-c2c(O)[nH]c3ccccc23)[nH]c2ccccc12 — lower, 1%
- Nc1n[nH]c2nnc(-c3c(-c4ccccc4)nn4ccccc34)cc12 — lower, 59%
- CC(=O)O/N=C1\C(=C2\C(=O)Nc3cc(Br)ccc32)Nc2ccccc21 — lower, 5%

What follows are compounds tested against LIM domain kinase 1 (Homo sapiens) (UniProt P53667). Conditions: at 1 µM.
LIM domain kinase 1 (Homo sapiens), sequence (P53667 whole entry, looked up, the tested form may be a part): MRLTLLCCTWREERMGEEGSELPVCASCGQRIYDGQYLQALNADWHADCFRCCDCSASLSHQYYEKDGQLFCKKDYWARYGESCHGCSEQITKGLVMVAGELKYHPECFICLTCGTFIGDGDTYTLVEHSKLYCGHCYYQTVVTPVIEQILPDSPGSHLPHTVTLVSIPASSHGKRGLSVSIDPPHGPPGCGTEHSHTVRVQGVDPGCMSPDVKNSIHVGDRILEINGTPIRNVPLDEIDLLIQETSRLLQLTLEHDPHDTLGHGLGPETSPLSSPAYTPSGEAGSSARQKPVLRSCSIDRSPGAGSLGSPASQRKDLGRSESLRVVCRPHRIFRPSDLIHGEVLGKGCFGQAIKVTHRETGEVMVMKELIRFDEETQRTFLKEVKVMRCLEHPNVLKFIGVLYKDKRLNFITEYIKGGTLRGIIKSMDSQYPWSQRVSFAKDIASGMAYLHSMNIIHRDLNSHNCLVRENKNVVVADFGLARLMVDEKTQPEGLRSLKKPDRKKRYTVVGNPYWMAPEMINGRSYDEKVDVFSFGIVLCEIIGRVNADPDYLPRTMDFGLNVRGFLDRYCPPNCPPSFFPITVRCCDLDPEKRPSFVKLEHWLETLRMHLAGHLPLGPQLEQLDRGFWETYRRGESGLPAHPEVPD

Point of comparison: `O=c1c2ccccc2[nH]c(=S)n1CCN1CCC(=C(c2ccc(F)cc2)c2ccc(F)cc2)CC1`, residual activity 119%. Against it:
- NC(=O)c1ccc2[nH]c(-c3ccc(Oc4ccc(Cl)cc4)cc3)nc2c1 — lower, 93%
- Cc1nc(-c2ccccc2)c(-c2ccncc2)o1 — lower, 106%
- CCOc1cc2ncnc(Nc3cccc(Br)c3)c2cc1OCC — lower, 107%
- CC(C)n1cnc2/c(=N/c3cccc(Cl)c3)nc(NCCO)[nH]c21 — lower, 96%
- Nc1nc(Nc2ccc(S(N)(=O)=O)cc2)nn1C(=S)Nc1c(F)cccc1F — lower, 5%
- Cc1ccc(S(=O)(=O)/C=C/C#N)cc1 — lower, 92%
- Ic1cccc(CSc2nnc(-c3ccncc3)o2)c1 — lower, 84%
- O=C1NC(=O)c2c1c1c3ccccc3[nH]c1c1[nH]c3cc(Br)ccc3c21 — lower, 99%
- O=C1NC(=O)/C(=C\c2ccc3nccnc3c2)S1 — lower, 91%
- CCN(CC)CCCCN1c2ccccc2Oc2ccc(Cl)cc21 — higher, 133%
- COc1cccc(-c2cc(=O)c3ccccc3o2)c1N — lower, 93%
- O=C1c2ccccc2-[n+]2ccc3c([nH]c4ccccc43)c21 — lower, 91%
- Oc1ccc(-c2nc(-c3ccc(F)cc3)c(-c3ccncc3)[nH]2)cc1 — lower, 101%
- Cc1nc2cc3nc(-c4cccs4)cnc3cc2n1C — lower, 116%
- COc1ccc(C(=O)Nc2sc3c(c2C(N)=O)CCCC3)cc1OC — lower, 102%
- Cn1cc(/C=C2\C(=O)Nc3ccc(S(N)(=O)=O)cc32)c2ccccc21 — lower, 101%
- Nc1ccc2ncnc(NCCc3ccc(Oc4ccccc4)cc3)c2c1 — lower, 106%
- CO[C@H]1C[C@@H]2CC[C@@H](C)[C@@](O)(O2)C(=O)C(=O)N2CCCC[C@H]2C(=O)O[C@H]([C@H](C)C[C@@H]2CC[C@@H](O)[C@H](OC)C2)CC(=O)[C@H](C)/C=C(\C)[C@@H](O)[C@@H](OC)C(=O)[C@H](C)C[C@H](C)/C=C/C=C/C=C/1C — lower, 102%
- CCC(=O)Nc1ccc2ncnc(Nc3cccc(Br)c3)c2c1 — lower, 97%
- O=C(Nc1cccc(Nc2cc(Nc3cccc(C(F)(F)F)c3)ncn2)c1)C1CC1 — lower, 87%
- O=[N+]([O-])c1ccc(-c2nc(-c3ccc(F)cc3)c(-c3ccncc3)[nH]2)cc1 — lower, 96%
- COc1cc2ncnc(Nc3ccc(NC(=O)c4ccccc4)cc3)c2cc1OC — lower, 110%
- COc1ccc(OC)c2c(=S)c3ccccc3[nH]c12 — lower, 93%
- O=C(O)c1ccc2c3c1cccc3c(=O)n1c3ccccc3nc21 — lower, 101%
- Cn1cnc2cc3c(Nc4cccc(Br)c4)ncnc3cc21 — lower, 105%
- COc1ccc(S(=O)(=O)N(CCO)c2ccccc2CN(C)C/C=C/c2ccc(Cl)cc2)cc1 — lower, 93%
- CNc1cc2c(Nc3cccc(Br)c3)ncnc2cn1 — lower, 102%
- COc1cc2ncnc(N3CCN(C(=O)Nc4ccc(Oc5ccccc5)cc4)CC3)c2cc1OC — lower, 54%
- O=C(Nc1cccc(Nc2nccc(Nc3cccc(C(F)(F)F)c3)n2)c1)C1CC1 — lower, 26%
- c1ccc(-c2n[nH]cc2-c2ccnc3ccccc23)nc1 — lower, 90%
- O=c1cc(-c2cccc3c2Sc2ccccc2S3)oc(N2CCOCC2)c1 — lower, 98%
- O=Nc1c(-c2c(O)[nH]c3ccccc23)[nH]c2ccccc12 — lower, 61%
- Nc1n[nH]c2nnc(-c3c(-c4ccccc4)nn4ccccc34)cc12 — lower, 82%
- CC(=O)O/N=C1\C(=C2\C(=O)Nc3cc(Br)ccc32)Nc2ccccc21 — lower, 83%

Reference: ChEMBL document CHEMBL2218924, “A broad activity screen in support of a chemogenomic map for kinase signalling research and drug discovery” (Biochem J, 2013)
